From PubChem BioAssay AID624331 (National Center for Advancing Translational Sciences (NCATS), 2012)
Results filed as inconclusive are left out. A number with no mark means an inactive call. Calls come from the whole dose curve; as a rule, active = well fitted activation curve with a large enough effect; inconclusive = small, poorly fitted or top-dose-only effect; inactive = no such curve, though single readings can be large or run the other way.

assay: qHTS assay for re-activators of p53 using a Luc reporter: Hit Validation with no p53 Expressed; conditions: p53-null cells, luciferase reporter counter-screen; series mostly up to 46.1 µM; activity change, positive = activation: at the top concentration; note: 0% is about no effect
In short: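 Counter-screen of primary hits in a cell line not transfected with p53, in Opti-MEM with 10% FBS; compounds at several concentrations (10 mM stock, 1:5; top 46.1 µM in well), 24 h at 37 deg C, 5% CO2. Luminescence read after 10 min with Amplite reagent.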

First: Nc1c(C(=O)c2ccc(Br)cc2)oc2ccccc12
Second: Cc1cc(NC(=O)c2cccc(COc3ccc(Br)cc3)c2)no1
The “activity change, positive = activation” value of the first is higher: 43.6% for the first, -10.5% for the second.

Going from Cc1cccnc1NC(=O)c1ccc([N+](=O)[O-])o1 to Cc1ccc(C(=O)Nc2ccc(Cl)cn2)cc1, the “activity change, positive = activation” value falls from 83.6% to 26.6%.

First: CC(=O)N(C)c1ccc(NC(=O)CCN2C(=O)c3ccccc3C2=O)cc1
Second: COc1ccc(CC(=O)Nc2ccc(C(=O)Nc3ccccc3C(=O)O)cc2)cc1OC
The “activity change, positive = activation” value of the first is lower: -23.3% for the first, -17.2% for the second.

First: C(=N\Nc1nc2ccccc2s1)/c1ccc2c(c1)OCO2
Second: Nn1cnnc1N/N=C\c1ccc(-c2ccccc2[N+](=O)[O-])o1
The “activity change, positive = activation” value of the first is lower: 9.11% for the first, 33.7% for the second.

Going from CCOC(=O)C1CCN(S(=O)(=O)Cc2ccccc2)C1=O (centres undefined) to Cc1ccc(C(=O)NC2CC2)cc1S(=O)(=O)N1CCOCC1, the “activity change, positive = activation” value falls from 10.1% to -41.5%.

Going from CCc1cc2c(=O)c(-c3ccc4c(c3)OCCO4)coc2cc1OS(C)(=O)=O to COc1ccc(-n2c(C)cc(C(=O)COc3ccc(C)nc3[N+](=O)[O-])c2C)cc1, the “activity change, positive = activation” value falls from 59.3% to -28.6%.

Going from CC(C)OC(=O)CCCCCN1C(=O)CSC1=S to CN1CCc2c(sc(NC(=O)C3COc4ccccc4O3)c2C(N)=O)C1 (centres undefined), the “activity change, positive = activation” value falls from -21.6% to -38.2%.

Going from CC(=O)Nc1cccc(C(=O)N/N=C/c2ccccc2F)c1 to Cc1noc(C)c1COc1ccc(C(=O)NCCOc2ccccc2)cc1, the “activity change, positive = activation” value falls from 92.9% to 10.3%.

First: Cc1c(C(=O)N2CCc3ccccc32)oc2c1C(=O)CC(C)(C)C2
Second: COc1ccc(N2CCN(CC(=O)Nc3ccc(C)cc3)CC2)cc1
The “activity change, positive = activation” value of the first is higher: 22.4% for the first, -7.99% for the second.

With O=C(Nn1c(SCc2ccc([N+](=O)[O-])cc2)nc2ccccc2c1=O)c1ccc(F)cc1 the “activity change, positive = activation” value was 24.3%.
